Bioassay records: PubChem BioAssay, several laboratories
A selection: hits, their analogues and other compounds. The true share with any hit is near 2.3%.
Mcl1 Noxa PPI – Mcl-1/Noxa interaction inhibition; Q07820; TR-FRET Mcl-1/Noxa peptide binding, 2 h; inhibition, % at 21.7 µM; hit rate 1.5% among 220,000; AID 1022;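 active = compounds that cut the protein-peptide binding signal by more than 50% relative to plate controls in a single-dose test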;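 note: His-tagged Mcl-1 with rhodamine Noxa BH3 peptide and terbium anti-His antibody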
Target sequence (Q07820 whole entry, looked up): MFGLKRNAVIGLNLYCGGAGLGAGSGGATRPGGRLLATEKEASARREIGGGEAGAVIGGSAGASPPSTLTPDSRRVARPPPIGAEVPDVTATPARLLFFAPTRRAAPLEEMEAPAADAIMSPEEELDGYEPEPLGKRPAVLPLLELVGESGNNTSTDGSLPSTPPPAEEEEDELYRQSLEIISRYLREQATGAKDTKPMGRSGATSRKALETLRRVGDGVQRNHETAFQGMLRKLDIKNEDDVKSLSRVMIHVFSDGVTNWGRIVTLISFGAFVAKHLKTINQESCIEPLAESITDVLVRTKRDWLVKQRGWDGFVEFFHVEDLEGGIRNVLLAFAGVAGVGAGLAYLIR
Mcl1 Bid PPI – disrupts binding of human Mcl-1 to Bid peptide. Q07820. TR-FRET Mcl-1/Bid-Dy647 peptide binding, 1536-well. inhibition, % at 21.7 µM. hit rate 0.97% among 220,000. AID 1021;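 active = compounds that cut the binding signal by more than half at the single screening dose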;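 note: His-tagged Mcl-1 with europium anti-His antibody binding Bid BH3 peptide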
Mcl-1 Bim block – disrupts Bim peptide binding to human Mcl-1; Q07820; Bead-based flow cytometry, Bim peptide-Mcl-1 binding; inhibition, % at 10 µM; hit rate 0.1% among 190,000; AID 1009; in the data active = inhibition above about 40%
MCL1 BIM primary – disrupts human MCL1 binding to BIM-BH3 peptide; GST-MCL1 / FITC-Bim-BH3 fluorescence polarization; inhibition, % at 10.9 µM; Q07820; hit rate 0.68% among 320,000;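 active = inhibition above the mean inhibition of all tested compounds plus 3 SD, set per campaign, cut at about 40% in these data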;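 note: higher means more loss of mP so more displacement of Bim peptide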
GLD-1 TGE inh – GLD-1-TGE RNA interaction inhibition (C. elegans). purified GLD-1 + fluorescein TGE RNA, fluorescence polarization. inhibition, % at 5.96 µM. hit rate 0.44% among 320,000;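 active = percent inhibition above a per-plate cutoff, the plate mean of test compounds plus 3 SD, cut at about 30% in these data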
BCLXL inh – Bcl-xL (human) inhibition. AID 2129. inhibition, % at 10.9 µM. GST-Bcl-xL / FITC-Bim BH3 peptide fluorescence polarization. hit rate 0.7% among 320,000;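 active = inhibition above the mean of all tested compounds plus 3 SD, cutoff set per campaign, cut at about 30% in these data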;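 note: inhibitors lower millipolarization by displacing the labeled peptide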
Target sequence (Q07817 whole entry, looked up): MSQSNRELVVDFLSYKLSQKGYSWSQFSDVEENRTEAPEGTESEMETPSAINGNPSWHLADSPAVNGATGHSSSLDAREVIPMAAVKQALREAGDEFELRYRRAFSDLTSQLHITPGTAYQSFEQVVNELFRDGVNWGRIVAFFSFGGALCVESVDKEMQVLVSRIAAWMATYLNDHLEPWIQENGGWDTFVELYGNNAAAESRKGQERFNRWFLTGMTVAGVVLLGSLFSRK
Bcl-xL conf – counter-screen for MCL1 inhibitors: confirmation of human Bcl-xL inhibitors | shares compounds with MCL1 BIM primary | AID 2166 | GST-Bcl-xL / FITC-Bim BH3 peptide FP binding | inhibition, % at 10.9 µM | hit rate 54% among 1,700;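 active = inhibition above a cutoff equal to the mean inhibition of all tested compounds plus 3 SD, cut at about 30% in these data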
MCL1 BIM confirm – confirmation of human MCL1 and BIM-BH3 interaction inhibitors; inhibition, % at 10.9 µM; hit rate 61% among 1,700; shares compounds with MCL1 BIM primary; GST-MCL1 / FITC-Bim-BH3 fluorescence polarization;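 active = inhibition above the average of all tested compounds plus 3 SD, cut at about 40% in these data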
A number is an active result; – = inactive; · = not tested or not shown; + = active, no number.

SMILES | Mcl1 Noxa PPI | Mcl1 Bid PPI | Mcl-1 Bim block | MCL1 BIM primary | GLD-1 TGE inh | BCLXL inh | Bcl-xL conf | MCL1 BIM confirm
Cc1ccc(C)c(C(C)NC(=O)CC#N)c1 (stereo unspecified) | – | – | – | 42 | – | – | – | –
CCCCC1=CC2=C(c3ccco3)C(=O)C(C)(OC(=O)c3ccc(OC)cc3)C(=O)C2=CN1C1CCCC1 (stereo unspecified) | · | · | · | 135 | 92 | 112 | 64 | 79
S=C(Nc1ccccc1)N1CCn2c(nc3ccccc32)C1 | – | – | – | – | – | – | · | ·
CC1(C)Oc2ccc(C(=O)NNC(=O)Nc3ccccc3)cc2NC1=O | · | · | · | – | – | – | · | ·
CN(C)c1ccc(N2C(=O)CSC2=S)cc1 | – | – | – | 46 | – | 39 | – | –
CCOC(=O)C1=C(CSc2nc3c(cc2C#N)CN(C)CC3)OC(N)=C(C#N)C1c1ccc(Cl)cc1 (stereo unspecified) | – | – | – | 52.5 | 33.5 | 39.9 | 40.9 | 43.8
CC(C)C1NC2(C(=O)c3ccccc3C2=O)C2C(=O)N(c3ccc(F)cc3)C(=O)C12 (stereo unspecified) | – | – | – | 64 | 120 | 80 | – | –
CC1(C)CC(NS(=O)(=O)c2ccc(S(N)(=O)=O)cc2)CC(C)(C)N1 | · | · | · | 118 | 89 | 97 | – | –
Cc1ccc(NC(=O)CC2SC3=NCCCN3C2=O)c(C)c1 (stereo unspecified) | · | – | – | 112 | 82 | 110 | 51 | 56
Cc1nnc(C)n1/N=C/c1ccc(-c2ccccc2Cl)o1 | · | · | · | – | – | – | · | ·
CN1C(C(=O)N2CCc3ccccc3C2)=CC(c2ccc(F)cc2)=NS1(=O)=O | · | · | · | – | – | – | · | ·
COc1ccc(NCc2cc3cc(OC)ccc3[nH]c2=O)cc1 | – | – | – | – | – | – | · | ·
COc1ccccc1NS(=O)(=O)c1ccc(C(=O)N2CCN(c3ccccn3)CC2)cc1 | · | · | · | · | – | · | · | ·
Cc1ccc(N=Cc2cccc(O)c2O)c(C)c1 | – | – | – | 60.2 | – | – | – | –
O=C1/C(=C/c2ccccc2)Nc2ccccc21 | – | – | – | 57 | – | 64 | 56 | 82
CC(=O)c1cccc(NC(=O)CNC(=O)c2sc3ccccc3c2Cl)c1 | · | · | · | – | – | – | · | ·
CC(=O)Nc1ccc(NC(=O)c2ccccc2N(Cc2ccccc2)S(C)(=O)=O)cc1 | · | · | · | – | – | – | · | ·
Cc1c(NCc2nc3ccccc3[nH]2)c(=O)n(-c2ccccc2)n1C | – | – | – | 54.6 | – | – | 41.2 | 55.0
Cc1ccc2[nH]c3c(c2c1)CN(C(=O)CN(C)CC1OCCO1)CC3 | – | – | – | 61 | 53 | 58 | – | –
CC(C)(C)OC(=O)C[C@H]1C/C=C\C[C@H](CC(=O)NCCO)C(=O)NCCOC1=O | · | · | · | · | – | · | · | ·
COc1ccc2c(O)c(-c3c(C)cc(C)cc3C)c(=O)[nH]c2c1 | · | · | · | – | – | – | · | ·
CC(=O)Nc1ccc(NC(=O)COC(=O)[C@@H]2CCCN2C(=O)c2cccs2)cc1 | · | · | · | · | – | · | · | ·
O=C(OCC(=O)N1CCN(C(=O)c2ccco2)CC1)c1cc(-c2ccco2)nc2ccccc12 | 99 | – | – | 82 | – | 31 | – | 73
Cc1ccc2nc3sc(C(=O)NCc4ccco4)c(N)c3cc2c1 | – | – | – | – | – | – | · | ·
COC(=O)C1=C(O)/C(=C\c2ccc(CNS(=O)(=O)c3ccccc3)o2)N=C1C | – | – | – | 48 | – | 45 | 31 | 54
SMILES | Mcl1 Noxa PPI | Mcl1 Bid PPI | Mcl-1 Bim block | MCL1 BIM primary | GLD-1 TGE inh | BCLXL inh | Bcl-xL conf | MCL1 BIM confirm
Cc1ccc(NC2=CC(=O)C(=O)c3ccccc32)c(C)c1 | · | · | · | – | – | – | · | ·
CCOC(=O)C(C#N)=C1CCN(Cc2ccccc2)CC1 | · | · | · | 60 | – | 58 | 36 | –
Cn1c(=O)c(Nc2ccc(Cl)cc2)c2c3c(cccc31)C(=O)c1ccccc1-2 | – | – | – | + | 172 | + | 162 | 197
O=C(O)C1CCCC2CN3CCc4c([nH]c5ccccc45)C3C(O)C21 (stereo unspecified) | · | · | · | 104.0 | 34.8 | 86.4 | – | –
CC(C)(C)c1ccc(C(=O)Cn2cnnc2C#N)cc1 | · | · | · | – | – | – | · | ·
CC1(C)Cc2c(c(-c3ccco3)[nH]c(=O)c2C#N)CS1 | – | – | – | 148 | 94 | 110 | 94 | 125
Oc1cc2c(cc1O)[C@H]1c3ccc(O)c(O)c3OC[C@@]1(O)C2 | · | · | · | 57 | – | – | 76 | 108
COC(=O)CCCC1=CC2=C(c3ccccc3)C(=O)C(C)(OC(=O)C3CCCC3)C(=O)C2=CN1CCN1CCOCC1 (stereo unspecified) | – | – | · | 154 | 90 | 120 | 68 | 86
Cc1n[nH]c(C)c1N1C(=O)c2cccc3c(N4CCCCCC4)ccc(c23)C1=O | – | – | – | + | + | + | 184 | +
COc1ccc(Cc2nnc(SCC(=O)c3ccc4c(c3)NC(=O)CO4)o2)cc1 | · | · | · | – | – | – | · | ·
Cc1cc(OCC(=O)OCC(=O)NCc2ccc3c(c2)OCO3)ccc1Cl | · | · | · | – | – | – | · | ·
COc1cc2c(cc1OC)CN(c1ccc(-c3ccccc3OC)nn1)CC2 | – | – | – | 65 | – | 54 | – | –
CCOC(=O)c1cc(C#N)c(SCC(=O)c2cc(C#N)c(SC)nc2C)[nH]c1=O | – | – | – | 117 | 77 | 103 | – | –
Cc1c(Cl)cccc1NC(=O)CC1Oc2ccccc2NC1=O (stereo unspecified) | · | · | · | – | – | – | · | ·
COc1ccc(C(=O)CCC(=O)Nc2cccc(Cl)c2)cc1 | – | – | – | – | – | – | · | ·
COc1cccc(/C=N/NC(=O)c2cc3cc([N+](=O)[O-])ccc3s2)c1O | 68 | 84 | – | 45 | – | – | – | 90
COc1ccc2[nH]c(=O)c(CN(C(=O)NC3CCCCC3)C3CCCCC3)cc2c1 | – | – | – | – | – | – | · | ·
O=C(CN1CCN(c2ccccn2)CC1)N1c2ccccc2Sc2ccc(C(F)(F)F)cc21 | – | – | – | – | – | – | · | ·
CN(CC(=O)Nc1ccccc1Cl)C(=O)COC(=O)c1cnccn1 | · | · | · | – | – | – | · | ·
CN1CC=C2C(C#N)=C(N)C(C#N)(C#N)C(CCc3ccccc3)C2C1 (stereo unspecified) | – | – | – | 82.0 | 48.6 | 89.4 | 43.1 | 65.4
COc1ccc(CCNC(=O)CCCCCN2C(=O)c3ccccc3C2=O)cc1OC | – | – | – | – | – | – | · | ·
COCCN(C(=O)COC(=O)C1CC1C)c1c(N)n(Cc2ccccc2)c(=O)[nH]c1=O (stereo unspecified) | · | · | · | – | – | – | · | ·
CCCCCCCCCCCCCCCC(=O)OC(CC(=O)O)C[N+](C)(C)C (stereo unspecified) | · | · | · | 85 | – | – | – | –
